# Source: PubChem BioAssay (EPA / NIEHS)
# Active and inactive are the calls of the source. Rule for the calls: active = hit-call score of the fitted dose curve at least 0.9, where 1 is the maximum; inactive = score below 0.9.
# Key:
# Conditions in all cases: mRNA level, 48 h; actives raise or lower the signal
# [1] = read-out: Tumor necrosis factor receptor superfamily member 6 (Homo sapiens) (UniProt P25445); assay: LTEA_HepaRG_FAS: Life Technologies and Expression Analysis (LTEA) Assay for Fas cell surface death receptor (FAS) using HepaRG (AID 2283447)
# Outline: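 Differentiated HepaRG cells in serum-free induction medium were exposed 48 h to 8 half-log concentrations up to 100 uM in 0.5% DMSO, in duplicate. FAS mRNA was measured by qRT-PCR normalised to ACTB, GAPDH and POLR2A; bidirectional fit versus DMSO.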
# [2] = read-out: Fatty acid synthase (Homo sapiens) (UniProt P49327); assay: LTEA_HepaRG_FASN: Life Technologies and Expression Analysis (LTEA) Assay for Fatty Acid Synthase (FASN) using HepaRG (AID 2283448)
# Outline: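 FASN expression changes, up or down relative to 0.5% DMSO, were measured by qRT-PCR in human HepaRG cells after 48 h treatment with chemicals at eight concentrations (half-log steps from 100 uM).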
# [3] = read-out: Cyclin D2 (CCND2), CCND2 (gene 894); assay: LTEA_HepaRG_CCND2: Life Technologies and Expression Analysis (LTEA) Assay for Cyclin D2 (CCND2) using HepaRG (AID 2283449);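 note: CCND2 transcript measured by TaqMan qRT-PCR and normalised to three housekeeping genes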
# Outline: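 Chemicals in 0.5% DMSO, eight half-log concentrations from 100 uM top, were applied in duplicate for 48 h to human HepaRG cells in serum-free induction medium. CCND2 mRNA by TaqMan qRT-PCR, normalised to ACTB/GAPDH/POLR2A; bidirectional fit versus DMSO.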
# [4] = read-out: Cyclin Dependent Kinase Inhibitor 1A (CDKN1A), CDKN1A (gene 1026); assay: LTEA_HepaRG_CDKN1A: Life Technologies and Expression Analysis (LTEA) Assay for Cyclin Dependent Kinase Inhibitor 1A (CDKN1A) using HepaRG (AID 2283450)
# Outline: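 Read-out is CDKN1A mRNA by TaqMan qRT-PCR, normalized to three housekeeping genes and fitted in both directions against the DMSO baseline. Human HepaRG cells were treated 48 h with test chemicals up to 100 uM in half-log steps, 0.5% DMSO.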
# [5] = read-out: Cyclin D1 (CCND1), CCND1 (gene 595); assay: LTEA_HepaRG_CCND1: Life Technologies and Expression Analysis (LTEA) Assay for Cyclin D1 (CCND1) using HepaRG (AID 2283451)
# Outline: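 HepaRG plated 48 h, medium switched to serum-free induction medium, chemicals added in duplicate (top 100 uM, half-log steps, 0.5% DMSO) for 48 h, cells lysed, RNA measured by TaqMan qRT-PCR.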
# [6] = read-out: catalase (CAT), CAT (gene 847); assay: LTEA_HepaRG_CAT: Life Technologies and Expression Analysis (LTEA) Assay for catalase (CAT) using HepaRG (AID 2283452);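 for AC50: TaqMan qRT-PCR signal normalized to ACTB GAPDH and POLR2A housekeeping genes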
# Outline: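 HepaRG cells in serum-free induction medium, 0.5% DMSO vehicle, exposed 48 h in duplicate over 8 half-log concentrations from 100 uM. CAT mRNA measured by qRT-PCR, normalized to ACTB, GAPDH, POLR2A; bidirectional fit versus DMSO.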
# [7] = read-out: flavin-containing dimethylaniline monooxygenases 3 (FMO3), FMO3 (gene 2328); assay: LTEA_HepaRG_FMO3: Life Technologies and Expression Analysis (LTEA) Assay for flavin-containing dimethylaniline monooxygenases 3 (FMO3) using HepaRG (AID 2283453)
# Outline: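 Differentiated HepaRG cells in serum-free induction medium, exposed 48 h in duplicate to 8 half-log concentrations up to 100 uM in 0.5% DMSO. FMO3 mRNA by qRT-PCR, normalized to ACTB, GAPDH, POLR2A; bidirectional fit vs DMSO.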
# [8] = read-out: CFLAR gene, CFLAR (gene 8837); assay: LTEA_HepaRG_CFLAR: Life Technologies and Expression Analysis (LTEA) Assay for CFLAR gene using HepaRG (AID 2283455)
# Outline: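 Differentiated HepaRG cells in serum-free induction medium were exposed 48 h in duplicate to eight half-log concentrations up to 100 uM in 0.5% DMSO; mRNA measured by TaqMan qRT-PCR, normalized to ACTB, GAPDH, POLR2A; bidirectional fitting versus DMSO.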
# [9] = read-out: growth arrest and DNA damage 45 (GADD45A), GADD45A (gene 1647); assay: LTEA_HepaRG_GADD45A: Life Technologies and Expression Analysis (LTEA) Assay for growth arrest and DNA damage 45 (GADD45A) using HepaRG (AID 2283458)
# Outline: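 Cells plated and cultured 48 h, switched to serum-free induction medium, then dosed for 48 h (100 uM top, half-log dilutions, 0.5% DMSO). RNA was isolated and transcript measured by Fluidigm qRT-PCR.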
# [10] = read-out: Forkhead box O3 (FOXO3), FOXO3 (gene 2309); assay: LTEA_HepaRG_FOXO3: Life Technologies and Expression Analysis (LTEA) Assay for Forkhead box O3 (FOXO3) using HepaRG (AID 2283459)
# Outline: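 Differentiated human HepaRG cells, 48 h post-plating, exposed in duplicate for 48 h in serum-free induction medium; 8-point half-log series from 100 uM in 0.5% DMSO. FOXO3 mRNA by TaqMan qRT-PCR, normalized to ACTB/GAPDH/POLR2A; bidirectional fit versus DMSO.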
# [11] = read-out: ABC Transporter (ABCB1), ABCB1 (gene 5243); assay: LTEA_HepaRG_ABCB1: Life Technologies and Expression Analysis (LTEA) Assay for ABC Transporter (ABCB1) using HepaRG (AID 2283460)
# Outline: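 HepaRG cells exposed in duplicate for 48 h in serum-free induction medium to eight half-log concentrations up to 100 uM in 0.5% DMSO. ABCB1 mRNA quantified by qRT-PCR, normalised to ACTB, GAPDH and POLR2A; fitted bidirectionally versus DMSO.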
# [12] = read-out: growth arrest and DNA damage 45 (GADD45B), GADD45B (gene 4616); assay: LTEA_HepaRG_GADD45B: Life Technologies and Expression Analysis (LTEA) Assay for growth arrest and DNA damage 45 (GADD45B) using HepaRG (AID 2283461)
# Outline: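 HepaRG, ~100,000 cells/well, 48 h plating; serum-free induction medium; cpd 100 uM top, half-log x8, 0.5% DMSO, duplicate, 48 h; lysis in RLT, RNA isolation, qRT-PCR; norm ACTB/GAPDH/POLR2A; bidirectional fit vs DMSO.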
# [13] = read-out: ABC Transporter (ABCC3), ABCC3 (gene 8714); assay: LTEA_HepaRG_ABCC3: Life Technologies and Expression Analysis (LTEA) Assay for ABC Transporter (ABCC3) using HepaRG (AID 2283462)
# Outline: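 Human HepaRG, 48 h dosing, 8-pt half-log series from 100 uM, 0.5% DMSO vehicle, duplicates. ABCC3 mRNA by TaqMan qRT-PCR, housekeeping-normalized; bidirectional curve fit vs DMSO.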
# [14] = read-out: ABC Transporter (ABCB11), ABCB11 (gene 8647); assay: LTEA_HepaRG_ABCB11: Life Technologies and Expression Analysis (LTEA) Assay for ABC Transporter (ABCB11) using HepaRG (AID 2283463)
# Outline: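 Differentiated human HepaRG cells in serum-free induction medium, dosed in duplicate for 48 h. Eight-point half-log series from 100 uM in 0.5% DMSO; ABCB11 mRNA by qRT-PCR, normalized to ACTB, GAPDH, POLR2A, fitted bidirectionally versus DMSO.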
# [15] = read-out: ABC Transporter (ABCC2), ABCC2 (gene 1244); assay: LTEA_HepaRG_ABCC2: Life Technologies and Expression Analysis (LTEA) Assay for ABC Transporter (ABCC2) using HepaRG (AID 2283464)
# Outline: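 HepaRG, 48 h post-plating; serum-free induction medium; cpd 8-pt, 100 uM top, half-log, 0.5% DMSO, duplicate, 48 h. Readout: ABCC2 mRNA by qRT-PCR, norm. ACTB/GAPDH/POLR2A. Bidirectional fit vs DMSO baseline.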
# [16] = read-out: Broad substrate specificity ATP-binding cassette transporter ABCG2 (Homo sapiens) (UniProt Q9UNQ0); assay: LTEA_HepaRG_ABCG2: Life Technologies and Expression Analysis (LTEA) Assay for ABC Transporter (ABCG2) using HepaRG (AID 2283465)
# Outline: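 Differentiated HepaRG cells were exposed for 48 h in serum-free induction medium to 8 half-log concentrations, top 100 uM, in 0.5% DMSO. ABCG2 mRNA was measured by qRT-PCR, normalized to ACTB, GAPDH and POLR2A, with bidirectional fitting versus DMSO.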
# [17] = read-out: ATP-citrate lyase (ACLY), ACLY (gene 47); assay: LTEA_HepaRG_ACLY: Life Technologies and Expression Analysis (LTEA) Assay for ATP-citrate lyase (ACLY) using HepaRG (AID 2283466)
# Outline: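 Differentiated HepaRG cells exposed 48 h in serum-free induction medium to eight half-log concentrations up to 100 uM in 0.5% DMSO, duplicates. Transcript measured by Fluidigm TaqMan qRT-PCR, normalized to ACTB, GAPDH, POLR2A; bidirectional fit versus DMSO.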
# Chain of Broad substrate specificity ATP-binding cassette transporter ABCG2 (Homo sapiens) (Q9UNQ0 whole entry, looked up): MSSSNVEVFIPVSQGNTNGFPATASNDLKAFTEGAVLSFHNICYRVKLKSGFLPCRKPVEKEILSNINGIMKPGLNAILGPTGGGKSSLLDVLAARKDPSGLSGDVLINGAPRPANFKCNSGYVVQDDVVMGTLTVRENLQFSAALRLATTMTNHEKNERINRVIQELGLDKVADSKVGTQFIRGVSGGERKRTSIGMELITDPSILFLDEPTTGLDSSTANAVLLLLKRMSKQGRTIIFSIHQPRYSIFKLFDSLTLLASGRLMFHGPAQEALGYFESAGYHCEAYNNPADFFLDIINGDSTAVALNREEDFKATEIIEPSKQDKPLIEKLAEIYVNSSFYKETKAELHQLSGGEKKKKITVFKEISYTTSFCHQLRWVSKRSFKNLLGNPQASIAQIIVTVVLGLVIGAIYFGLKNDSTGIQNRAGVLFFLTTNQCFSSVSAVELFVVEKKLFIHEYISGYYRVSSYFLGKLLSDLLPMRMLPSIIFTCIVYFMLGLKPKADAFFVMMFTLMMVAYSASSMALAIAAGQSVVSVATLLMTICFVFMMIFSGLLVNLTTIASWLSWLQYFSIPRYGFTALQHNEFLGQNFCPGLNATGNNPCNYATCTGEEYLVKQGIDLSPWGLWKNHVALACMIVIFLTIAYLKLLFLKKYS
# Chain of Fatty acid synthase (Homo sapiens) (P49327 whole entry, looked up): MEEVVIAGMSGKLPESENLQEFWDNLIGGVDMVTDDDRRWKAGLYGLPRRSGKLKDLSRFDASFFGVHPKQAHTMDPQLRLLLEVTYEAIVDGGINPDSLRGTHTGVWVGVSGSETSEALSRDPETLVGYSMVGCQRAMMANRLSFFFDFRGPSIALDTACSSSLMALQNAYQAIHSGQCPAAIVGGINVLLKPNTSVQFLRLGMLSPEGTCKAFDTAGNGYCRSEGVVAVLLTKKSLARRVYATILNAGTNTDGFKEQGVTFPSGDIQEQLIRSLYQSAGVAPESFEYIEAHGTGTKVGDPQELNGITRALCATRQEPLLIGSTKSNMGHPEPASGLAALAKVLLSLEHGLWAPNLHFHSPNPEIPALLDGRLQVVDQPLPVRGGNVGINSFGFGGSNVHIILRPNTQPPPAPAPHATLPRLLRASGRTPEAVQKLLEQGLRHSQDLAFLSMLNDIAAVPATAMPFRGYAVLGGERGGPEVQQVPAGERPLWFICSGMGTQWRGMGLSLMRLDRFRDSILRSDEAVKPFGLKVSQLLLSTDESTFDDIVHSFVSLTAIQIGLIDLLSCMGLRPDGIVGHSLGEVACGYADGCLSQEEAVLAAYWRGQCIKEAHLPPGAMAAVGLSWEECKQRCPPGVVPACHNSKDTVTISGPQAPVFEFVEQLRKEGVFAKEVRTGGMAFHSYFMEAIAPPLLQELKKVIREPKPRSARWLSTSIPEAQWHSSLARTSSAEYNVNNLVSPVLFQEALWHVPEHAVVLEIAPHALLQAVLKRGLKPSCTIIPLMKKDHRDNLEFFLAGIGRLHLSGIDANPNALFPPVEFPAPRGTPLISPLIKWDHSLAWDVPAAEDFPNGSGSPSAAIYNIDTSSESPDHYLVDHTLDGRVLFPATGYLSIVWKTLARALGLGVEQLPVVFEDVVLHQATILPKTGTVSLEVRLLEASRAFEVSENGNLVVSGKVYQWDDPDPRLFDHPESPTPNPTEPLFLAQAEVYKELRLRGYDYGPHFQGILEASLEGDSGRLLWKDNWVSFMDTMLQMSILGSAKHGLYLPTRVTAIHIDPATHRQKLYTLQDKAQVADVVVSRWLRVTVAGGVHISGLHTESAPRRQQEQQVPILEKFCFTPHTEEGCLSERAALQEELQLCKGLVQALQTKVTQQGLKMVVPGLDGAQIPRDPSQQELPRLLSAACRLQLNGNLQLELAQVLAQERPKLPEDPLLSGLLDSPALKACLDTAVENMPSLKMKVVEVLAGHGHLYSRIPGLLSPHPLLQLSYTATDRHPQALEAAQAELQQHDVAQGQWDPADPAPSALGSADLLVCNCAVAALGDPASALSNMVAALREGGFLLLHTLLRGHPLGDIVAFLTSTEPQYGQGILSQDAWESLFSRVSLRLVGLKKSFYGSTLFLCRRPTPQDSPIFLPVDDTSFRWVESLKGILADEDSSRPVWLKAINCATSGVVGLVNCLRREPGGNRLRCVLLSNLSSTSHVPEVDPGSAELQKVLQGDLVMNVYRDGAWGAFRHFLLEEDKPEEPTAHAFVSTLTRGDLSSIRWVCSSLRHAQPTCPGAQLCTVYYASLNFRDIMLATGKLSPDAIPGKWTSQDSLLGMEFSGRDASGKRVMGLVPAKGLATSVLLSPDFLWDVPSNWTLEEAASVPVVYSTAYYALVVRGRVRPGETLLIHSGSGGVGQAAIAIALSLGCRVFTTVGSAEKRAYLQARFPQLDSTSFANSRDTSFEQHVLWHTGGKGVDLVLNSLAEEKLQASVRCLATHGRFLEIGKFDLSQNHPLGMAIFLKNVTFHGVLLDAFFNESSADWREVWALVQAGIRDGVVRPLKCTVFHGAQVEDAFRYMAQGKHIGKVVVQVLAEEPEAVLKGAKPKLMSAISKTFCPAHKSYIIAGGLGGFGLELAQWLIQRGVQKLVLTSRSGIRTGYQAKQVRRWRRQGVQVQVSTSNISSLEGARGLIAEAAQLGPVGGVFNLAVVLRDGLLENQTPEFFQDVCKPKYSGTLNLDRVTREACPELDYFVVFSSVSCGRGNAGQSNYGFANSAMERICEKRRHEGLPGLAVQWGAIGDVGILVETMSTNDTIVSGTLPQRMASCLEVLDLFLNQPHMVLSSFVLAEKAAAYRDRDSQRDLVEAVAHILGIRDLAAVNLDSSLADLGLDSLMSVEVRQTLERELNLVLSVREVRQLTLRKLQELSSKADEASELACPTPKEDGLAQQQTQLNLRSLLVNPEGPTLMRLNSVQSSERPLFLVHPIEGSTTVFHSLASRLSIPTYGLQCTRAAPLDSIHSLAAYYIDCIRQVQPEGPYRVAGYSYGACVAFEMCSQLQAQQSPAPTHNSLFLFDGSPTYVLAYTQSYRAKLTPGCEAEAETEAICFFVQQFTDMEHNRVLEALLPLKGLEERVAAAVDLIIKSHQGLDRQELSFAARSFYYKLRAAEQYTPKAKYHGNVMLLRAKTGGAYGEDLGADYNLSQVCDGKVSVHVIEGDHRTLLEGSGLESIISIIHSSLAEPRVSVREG
compound,measurement,setting,value
O=C(OCCOCCOC(=O)c1ccccc1)c1ccccc1,outcome,[1],inactive
same,outcome,[2],inactive
same,outcome,[3],inactive
same,outcome,[4],inactive
same,outcome,[5],inactive
same,outcome,[6],inactive
same,outcome,[7],inactive
same,outcome,[8],inactive
same,outcome,[9],inactive
same,outcome,[10],inactive
same,outcome,[11],inactive
same,outcome,[12],inactive
same,outcome,[13],inactive
same,outcome,[14],inactive
same,outcome,[15],inactive
same,outcome,[16],inactive
same,outcome,[17],inactive
CCN(CC)CCNc1ccc(CNC=O)c2sc3ccc(OC)cc3c(=O)c12,outcome,[1],inactive
same,outcome,[3],inactive
same,outcome,[4],inactive
same,outcome,[5],inactive
same,AC50,[6],17.5 µM (active)
same,AC50,[7],34.6 µM (active)
same,AC50,[8],27.5 µM (active)
same,outcome,[9],inactive
same,AC50,[10],50 µM (active)
same,AC50,[11],60.8 µM (active)
same,AC50,[12],11.4 µM (active)
same,AC50,[13],86.6 µM (active)
same,AC50,[14],11.4 µM (active)
same,AC50,[15],77.5 µM (active)
same,AC50,[16],9.65 µM (active)
same,AC50,[17],83.2 µM (active)
CC1=C(/C=C/C(C)=C/C=C/C(C)=C/C(=O)O)C(C)(C)CCC1,outcome,[1],inactive
same,outcome,[3],inactive
same,outcome,[4],inactive
same,outcome,[5],inactive
same,AC50,[6],9.37 µM (active)
same,AC50,[7],0.446 µM (active)
same,AC50,[8],5.84 µM (active)
same,outcome,[9],inactive
same,outcome,[10],inactive
same,AC50,[11],0.81 µM (active)
same,outcome,[12],inactive
same,outcome,[13],inactive
same,AC50,[14],29.4 µM (active)
same,outcome,[15],inactive
same,AC50,[16],3.14 µM (active)
same,outcome,[17],inactive
CCCCOCCO,outcome,[1],inactive
same,outcome,[2],inactive
same,outcome,[3],inactive
same,outcome,[4],inactive
same,outcome,[5],inactive
same,outcome,[6],inactive
same,outcome,[7],inactive
same,outcome,[8],inactive
same,outcome,[9],inactive
same,outcome,[10],inactive
same,outcome,[11],inactive
same,outcome,[12],inactive
same,outcome,[13],inactive
same,outcome,[14],inactive
same,outcome,[15],inactive
same,outcome,[16],inactive
same,outcome,[17],inactive
N#C[C@@H]1CC(F)(F)CN1C(=O)CNC1CC2CCC(C1)N2c1ncccn1 (stereo not given in full),outcome,[1],inactive
same,outcome,[2],inactive
same,outcome,[3],inactive
same,outcome,[4],inactive
same,outcome,[5],inactive
same,outcome,[6],inactive
same,outcome,[7],inactive
same,outcome,[8],inactive
same,outcome,[9],inactive
same,outcome,[10],inactive
same,outcome,[11],inactive
same,outcome,[12],inactive
same,outcome,[13],inactive
same,outcome,[14],inactive
same,outcome,[15],inactive
same,outcome,[16],inactive
same,outcome,[17],inactive
CC(C)(C)c1cccc(C(C)(C)C)c1O,outcome,[1],inactive
same,outcome,[2],inactive
same,outcome,[4],inactive
same,outcome,[5],inactive
same,outcome,[6],inactive
same,outcome,[7],inactive
same,outcome,[8],inactive
same,outcome,[9],inactive
same,outcome,[10],inactive
same,outcome,[11],inactive
same,outcome,[12],inactive
same,outcome,[13],inactive
same,outcome,[14],inactive
same,outcome,[15],inactive
same,outcome,[16],inactive
same,outcome,[17],inactive
Oc1cc2ccccc2c2ccccc12,outcome,[1],inactive
same,outcome,[2],inactive
same,outcome,[4],inactive
same,outcome,[5],inactive
same,outcome,[6],inactive
same,outcome,[7],inactive
same,outcome,[8],inactive
same,outcome,[9],inactive
same,outcome,[10],inactive
same,outcome,[11],inactive
same,outcome,[12],inactive
same,outcome,[13],inactive
same,AC50,[14],38.9 µM (active)
same,outcome,[15],inactive
same,outcome,[16],inactive
same,outcome,[17],inactive
